Assay outcomes as filed in PubChem.
ALDH1A1 block = ALDH1A1 (human) enzyme inhibition. Potency, µM (series often up to 75.3 µM), for the others: at the highest dose activity, negative = inhibition, actives largely listed as inhibitors. 7.3% of 220,000 active. Purified ALDH1A1, NADH fluorescence, propionaldehyde substrate. P00352;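 further: potency means the concentration at half of the fitted maximal effect; plate controls were no enzyme wells and a reference inhibitor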
IMPase inh = membrane-permeable compound that blocks inositol monophosphatase | P97697 | CHO-M1 cells, IP1 accumulation, HTRF TR-FRET ratio | inhibition (IP1 accumulation), % at 46.1 µM | 120,000 tested, under 10 active; active means well fitted curve in the direction sought with a large enough effect in the signal ratio, not every such curve was filed as active; inconclusive means small, poorly fitted or top-dose-only effect, or a change in a side signal; inactive means no such curve, though single readings can be large or run the other way; the % refers to the signal ratio;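 further: cells stimulated with carbachol in lithium chloride buffer; plate controls were DMSO basal wells for no effect and reference inhibitor wells for full effect; higher means more IMPase inhibition seen as more IP1 and lower FRET ratio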
Target sequence (P97697 whole entry, looked up): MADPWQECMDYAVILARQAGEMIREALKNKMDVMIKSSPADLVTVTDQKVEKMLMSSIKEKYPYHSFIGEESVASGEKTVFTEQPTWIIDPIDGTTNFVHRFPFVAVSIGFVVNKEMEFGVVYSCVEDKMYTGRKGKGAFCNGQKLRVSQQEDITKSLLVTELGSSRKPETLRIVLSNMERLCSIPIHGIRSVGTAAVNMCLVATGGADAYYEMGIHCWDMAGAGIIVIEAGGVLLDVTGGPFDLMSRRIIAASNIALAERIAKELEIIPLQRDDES
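Measured: the HTRF emission ratio (665/620 nm) plus the 620 nm donor channel, each fitted to the Hill equation to give AC50. Cells were CHO-M1 given compounds up to 46 uM and a 30 min carbachol stimulation at 37C.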
HPGD inh = HPGD (human) dehydrogenase inhibition; purified HPGD, NADH fluorescence kinetic, PGE2 substrate; 4.3% of 150,000 active; Potency, µM, without a hit: top-dose activity change, negative = inhibition, most hits filed as inhibitors; AID 894; P15428; further: potency means the concentration at half of the fitted maximal effect
Target sequence (P15428 whole entry, looked up): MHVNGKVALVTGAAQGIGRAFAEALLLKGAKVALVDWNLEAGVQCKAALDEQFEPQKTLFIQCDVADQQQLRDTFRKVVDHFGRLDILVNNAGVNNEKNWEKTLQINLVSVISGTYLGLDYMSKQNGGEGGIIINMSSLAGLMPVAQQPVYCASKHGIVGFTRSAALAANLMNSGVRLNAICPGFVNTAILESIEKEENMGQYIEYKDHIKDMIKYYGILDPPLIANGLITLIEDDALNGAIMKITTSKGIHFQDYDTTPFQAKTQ
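20 nM HPGD preincubated 15 min at room temperature with compound in 50 mM Tris-HCl pH 8, 0.01% Tween 20. Started with 1 mM NAD+ and 30 uM prostaglandin E2; NADH fluorescence (360/450 nm) read 5 times over 30-s intervals, last minus first.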
IMPase Li cell = IMPase inhibition in cells with lithium potentiation; CHO-M1 cells, IP1 TR-FRET (IP-One), carbachol + lithium; Potency, µM (series often up to 59.4 µM), without a hit: at the highest dose activity, negative = IMPase inhibition, hits mostly inhibitors; 0.35% of 210,000 active; active means well fitted inhibition curve with a large enough effect; inconclusive means small, poorly fitted or top-dose-only effect; inactive means no such curve, though single readings can be large or run the other way;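 further: IP1 builds up when IMPase is blocked and the TR-FRET signal falls; potency means the concentration at half of the fitted maximal effect; plate controls were basal vehicle for no effect and high inhibitor control for full effect; nearly all actives have a fitted effect of over 50% in size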
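Test compounds were applied to CHO-M1 cells previously cultured for 16–30 h at 2000 per well. A small lithium amount accompanied them; after 30 min at 37C, IP1 was quantified by TR-FRET.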
PNC assembly inh = inhibitors of perinucleolar compartment assembly; PC3M PTB-GFP, PNC prevalence imaging, 16 h; stronger effect = lower value; 3.1% of 140,000 active; AID 2417; activity change (PNC), negative = inhibition, % at 10 µM;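 active means readout at or below -70, meaning at least 70% loss of cells showing the perinucleolar compartment, a nuclear body marking cancer cells; inconclusive means readout between -30 and a set limit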;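 further: plate controls were DMSO wells for no effect and camptothecin positive control wells for full effect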
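PC3M cells stably expressing PTB-GFP, 750–1000 cells/well, treated 16 h at 37 °C with compound (23 nl of library stock), in duplicate. After paraformaldehyde fixation and Hoechst stain, imaged at 20x; PNC prevalence scored by image analysis.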
* hit, by the source's call; ? = inconclusive; · = no result shown; [ ] = remark or other dose. An excerpt weighted towards active compounds, which were near 11% of everything screened. Unless noted, the call rests on the fitted dose curve; in most records, active means well fitted inhibition curve with a large enough effect (not every such curve was filed as active); inconclusive means small, poorly fitted or top-dose-only effect, or another doubt; inactive means no such curve, though single readings can be large or run the other way. Unless noted, on the % scale 0 is the no-effect control and ±100 the full control effect.

SMILES	ALDH1A1 block	IMPase inh	HPGD inh	IMPase Li cell	PNC assembly inh
Cc1nn(C)cc1/C=N/NC(=S)Nc1ccccc1	25µM*	-3	28µM*	-12%[38.3 µM]	0
O=C(CCN1CCC(c2cccs2)=N1)c1cccs1	3.2µM*	·	·	·	·
O=C(CCCCCN1C(=O)c2ccccc2C1=O)NCCc1nc2ccccc2[nH]1	11µM*	0	-6%	13%[38.3 µM]	47
Cc1ccc(C(=O)C2CCN(CC(=O)Nc3ccc(N(C)C)cc3)CC2)cc1	?	8	-9%	17%[38.3 µM]	?
COc1cc(-c2nn3c(-c4ccccn4)nnc3s2)cc(OC)c1OC	8%	-9	?	6%[38.3 µM]	15
CO[C@@H]1COC(=O)CC=C[C@@H](C)[C@@H]2C=C[C@@H](O)[C@@H](COC(=O)C/C=C\[C@H]1C)O2	-6%[13.5 µM]	·	·	·	·
Cc1cc(C)n(CCc2nc(-c3ccco3)cs2)n1	7.1µM*	5	?	-7%[38.3 µM]	42
CCOc1ccc(/C=N/N(C)c2ccccc2)cc1OC	7.9µM*	11	-10%	22%[38.3 µM]	9
COc1cc(/C=N/NC(=S)Nc2cccc(S(=O)(=O)N(C)C)c2)cc(OC)c1O	22µM*	7	-26%	5%	?
Cc1ccc(C(=O)c2sc3nsc(C)c3c2N)cc1	14µM*	16	-27%	73%[38.3 µM]	?
CCC(C(=O)Nc1cc(Cl)ccc1OC)c1ccccc1 (stereo not given)	22µM*	·	-10%	4%	15
COc1cc(C(=O)N/N=C(\C)Cc2ccccc2)cc(OC)c1OC	20µM*	5	-1%	4%	32
CCn1c2ccccc2c2cc(NC(=O)c3cc(C)on3)ccc21	5%	·	·	-3%	·
CC(OC(=O)c1ccco1)C(=O)NC1CCCCC1 (stereo not given)	3%	5	14µM*	-5%[38.3 µM]	-18
COc1ccc(NC(=O)c2n[nH]c(=O)c3ccccc23)cc1S(=O)(=O)N1CCCCC1	25%	-2	-8%	7%	?
COc1ccc(OCCCC(=O)Nc2nc(-c3ccccn3)cs2)cc1	32µM*	·	·	13%	·
C/C(=N\Nc1nc2c(s1)CCCC2)c1ccccc1	25µM*	10	-30%	36%[38.3 µM]	11
CN(C)c1ccc(C(c2ccc(N(C)C)cc2)c2ccc([N+](=O)[O-])cc2)cc1	2%[13.5 µM]	·	-7%	11%	·
CCOc1ccc(CCNC(=O)CN2CCN(Cc3ccc(Cl)cc3)C2=O)cc1OCC	·	0	·	·	·
CC(C)c1ccc(/C(C(=O)O)=C(\O)C(=O)O)cc1	2%[13.5 µM]	·	-16%	-7%	·
COc1ccc(S(=O)(=O)n2nc(OC(=O)c3cccs3)cc2NC(=O)c2cccs2)cc1	-1%	·	·	-3%	·
Cc1c(C(Nc2ccccn2)c2ccccc2)c(=O)n(-c2ccccc2)n1C (stereo not given)	11%	1	-11%	6%	-100*
CC(C(=O)O/N=C(\N)c1cccnc1)c1ccc([N+](=O)[O-])cc1 (stereo not given)	7%	·	·	-2%	·
CCc1c(C)nc2c(C)cccc2c1SCCC#N	7.9µM*	·	·	-2%	·
O=C(Nc1ccc2c(c1)OCO2)C1CCCN1C(=O)OCc1ccccc1 (stereo not given)	?	3	3%	11%[38.3 µM]	-127*
SMILES	ALDH1A1 block	IMPase inh	HPGD inh	IMPase Li cell	PNC assembly inh
CN=c1scc(-c2ccccc2F)n1/N=C/c1ccc(O)c(O)c1O	5.6µM*	·	·	25%	·
C=CCn1c(=O)n(CC=C)c(=O)n(CC=C)c1=O	-8%	·	-2%	-3%	·
Cc1ccc(Nc2nc(-c3ccc(S(=O)(=O)N4CCOCC4)cc3)cs2)cc1Cl	?	·	?	-9%	?
COc1ccc(-n2c(=O)cnc3cnc(N4CCNCC4)nc32)cc1	?	·	-24%	9%	·
CCC(Sc1nnnn1C)C(=O)Nc1ccc(C(C)=O)cc1 (stereo not given)	-9%	5	-8%	28%[38.3 µM]	-87*
CCN(CC)c1ccc(-c2n[nH]c(=S)n2-c2ccccc2)cc1	?	·	·	8%	·
CCN(CC(=O)NC(=O)NCc1ccco1)Cc1nc2ccccc2c(=O)[nH]1	10µM*	8	-24%	18%[38.3 µM]	-3
CCOC(=O)CSc1nnc(-c2ccoc2C)n1-c1ccc(C)cc1	4%	3	-11%	14%	-100*
COC(=O)c1ccc2c(=O)n(-c3ccccc3F)c(=S)[nH]c2c1	16µM*	·	·	-2%	·
Cc1cc(C)c2c(N)c(C(=O)NCc3ccco3)sc2n1	?	-5	?	1%	-98*
Cc1ccc(NC(=O)C2CCN(S(=O)(=O)c3c(C)noc3C)CC2)c(C)c1	·	9	·	·	·
CCOc1cc(C=O)ccc1OCCSc1ccc(C)cc1	?	8	18µM*	3%	33
COc1cccc(NC(=O)CN(C)CC(=O)Nc2ccc(C)cc2Cl)c1	11µM*	·	·	23%	·
COc1ccc(-c2nc3cnc(OC)nc3n(C3CC3)c2=O)cc1	?	·	?	13µM*	·
COc1cccc(Cn2c(=O)c(CCc3ccccc3)nc3cncnc32)c1	-9%	·	·	-4%	·
Cc1nnc(N(C)C(=O)Cc2ccc3c(c2)OCO3)s1	-5%	-5	-17%	3%	-100*
COc1ccc(CCNC(=O)C(=O)NCCOc2ccccc2)cc1OC	4µM*	·	-15%	-5%	?
Cc1ccc(C(=C2C3C=CC2C2C(=O)NC(=O)C32)c2ccc(C)cc2)cc1 (stereo not given)	0.89µM*	2	-3%	10%[38.3 µM]	21
O=C(Nc1nnc(C2CC2)s1)c1cc(-c2ccccc2)nn1-c1ccccc1	-8%	1	-9%	-3%[38.3 µM]	-81*
Cc1ccc(NC(=O)Cn2cc(S(=O)(=O)N3CCN(c4ccccc4F)CC3)c3ccccc3c2=O)cc1F	·	-7	·	·	·
COc1cc(OC)cc(C(=O)NCC(=O)OCC(=O)Nc2ncc(Cl)cc2Cl)c1	25µM*	·	·	7%	·
Cc1ccc(NC(=O)COC(=O)CCC(=O)c2ccc(Cl)cc2)cc1S(=O)(=O)N(C)C	-17%	3	·	·	?
CCc1nnc(NC(=O)c2ccc3ccccc3n2)s1	18µM*	·	·	28%	·
COc1cccc(C(=O)NCc2ccc3[nH]c(C)cc3c2)c1	28µM*	·	·	-4%	·
COc1ccc(C(C)=O)cc1COc1ccccc1[N+](=O)[O-]	3.2µM*	·	·	1%	·
SMILES	ALDH1A1 block	IMPase inh	HPGD inh	IMPase Li cell	PNC assembly inh
COc1ccc(Oc2nc3ccccc3nc2C(F)(F)F)cc1	-1%	10	-6%	8%[38.3 µM]	32
O=C1CCC(C(=O)N(Cc2cccs2)C2(C(=O)NC3CCCCC3)CCCCC2)N1 (stereo not given)	?	·	·	1%	·
O=C(N/N=C1/C[C@@H](O)[C@@H](O)[C@@H]2[C@@H]3C(=O)N(C[C@@H]4CCCO4)C(=O)[C@H]3CC[C@@H]12)OCc1ccccc1	-5%[13.5 µM]	·	·	·	·
COc1ccc(-c2nnc3n(CCc4ccccc4)c(=O)c4ccccc4n23)cc1OC	1.8µM*	1	·	·	15
FC(F)(F)c1ccccc1-c1nc(Nc2ccncc2)c2ccccc2n1	?	·	?	-14%	·
CCn1c(CCc2ccccc2)n[nH]c1=S	8%	·	·	6%	·
